Screening results from PubChem.
In the library only some 10% were active in any assay of this set; here they are far more common.
hNpr1 antagonist: blocks ANP-stimulated signaling of human Npr1 receptor. P16066. HEK293 hNpr1 GloSensor cGMP, ANP-stimulated luminescence. Potency, µM (series often up to 46.3 µM), most hits filed as inhibitors. hit rate 1.6% among 76,000; calls by dose curve; further: nearly all actives have a fitted effect of over 60% in size
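HEK293 cells stably expressing human Npr1 and cGMP GloSensor pGS-40F, loaded 2 h with 2% GloSensor reagent, given compound 30 min at room temperature. Luminescence read before and 20 min after 0.1 nM hNppA.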
NIH3T3 tox: NIH 3T3 cell cytotoxicity; hit rate 4.3% among 94,000; Potency, µM (doses to about 96.7 µM), most hits filed as inhibitors; AID 1345082; NIH 3T3 viability, CellTiter-Glo ATP luminescence, 48-72 h; further: nearly all actives have a fitted effect of over 55% in size
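ATP-dependent luminescence (CellTiter-Glo) served as the viability signal for NIH 3T3 cells treated with compound for 48 or 72 hr at 37 °C.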
HEK293 tox: HEK 293 cell cytotoxicity; hit rate 6.6% among 94,000; HEK 293 viability, ATP luminescence (CellTiter-Glo), 48-72 h; Potency, µM (titrated, usually from 115 µM), usual class: inhibitors; AID 1345083; further: nearly all actives have a fitted effect of over 60% in size
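HEK 293 seeded at 250 cells/well receive compound via pintool. After 48 or 72 hr at 37 degree Celsius, 5% CO2 and 95% humidity, CellTiter-Glo is dispensed and luminescence read following 10 min at room temperature.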
GPT2 inhibitor: blocks human glutamate pyruvate transaminase 2; AID 1671188; hit rate 0.25% among 100,000; Recombinant GPT2, coupled pyruvate oxidase/HRP Amplex Red fluorescence; Potency, µM (titrated, usually from 57.7 µM), usual class: inhibitors; Q8TD30; further: nearly all actives have a fitted effect of over 60% in size
Target sequence (Q8TD30 whole entry, looked up): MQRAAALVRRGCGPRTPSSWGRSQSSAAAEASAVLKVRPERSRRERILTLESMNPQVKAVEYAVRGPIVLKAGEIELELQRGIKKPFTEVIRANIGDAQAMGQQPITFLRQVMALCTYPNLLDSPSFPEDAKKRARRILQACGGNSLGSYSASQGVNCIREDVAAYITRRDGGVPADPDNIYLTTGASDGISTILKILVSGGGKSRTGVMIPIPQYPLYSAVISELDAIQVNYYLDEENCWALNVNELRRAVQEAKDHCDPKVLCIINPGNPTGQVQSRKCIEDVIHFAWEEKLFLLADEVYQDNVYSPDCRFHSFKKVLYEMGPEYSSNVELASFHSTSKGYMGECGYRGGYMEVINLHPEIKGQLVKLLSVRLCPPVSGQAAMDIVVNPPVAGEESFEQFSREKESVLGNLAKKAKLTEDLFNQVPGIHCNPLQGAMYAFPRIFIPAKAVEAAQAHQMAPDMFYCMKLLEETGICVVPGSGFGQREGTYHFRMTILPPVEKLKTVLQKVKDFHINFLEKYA
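Fluorescence of coupled pyruvate oxidase/HRP/Amplex Red system (50uM Amplex, 30 min, dark) reports pyruvate formed by GPT2. Enzyme reaction: 10ng/uL GPT2, 2mM L-alanine, 250uM a-KG, 30 min room temperature, pH 7.5; 50uM AOA control.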
FLuc inh: blocks purified firefly luciferase enzyme activity | P08659 | purified P. pyralis luciferase, luminescence, biochemical | Potency, µM (doses to about 115 µM), actives largely listed as inhibitors | hit rate 2.5% among 76,000; further: nearly all actives have a fitted effect of over 65% in size
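FLuc 10nM, D-luciferin 10uM, ATP 10uM, Mg acetate 10mM, Tris acetate pH 7.5, Tween/BSA; cpd qHTS; enzyme added last; CCD luminescence.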
Npr1 antag conf: confirmation of human Npr1 natriuretic peptide receptor antagonists | shares compounds with hNpr1 antagonist | HEK293 hNpr1 cGMP GloSensor luminescence, ANP-stimulated | Potency, µM (titrated, usually from 57.6 µM), actives largely listed as inhibitors | hit rate 76% among 1,400; calls by dose curve; further: nearly all actives have a fitted effect of over 70% in size
Npr2 selectivity: antagonizes human Npr2, subtype selectivity check. Potency, µM (doses to about 57.6 µM), actives largely listed as inhibitors. hit rate 67% among 1,400. shares compounds with hNpr1 antagonist. HEK293 hNpr2 GloSensor cGMP luminescence, CNP-stimulated; calls by dose curve; further: nearly all actives have a fitted effect of over 70% in size
FLuc inh counter: FLuc enzyme inhibition, Npr1 counter-screen | shares compounds with hNpr1 antagonist | purified FLuc enzyme, luminescence, Km substrate | Potency, µM (series often up to 57.6 µM), usual class: inhibitors | hit rate 0.7% among 1,400 | AID 1347047
GloSensor ctrl: reduces cGMP signal in GloSensor control cells; shares compounds with hNpr1 antagonist; HEK293 GloSensor cGMP, SNP-stimulated, luminescence; Potency, µM (doses to about 57.6 µM), actives largely listed as inhibitors; hit rate 69% among 1,400; calls by dose curve; further: nearly all actives have a fitted effect of over 70% in size
Each line names hits and unclear results; the compound was inactive in the other large screens (follow-up assays come after a bar, where shown). Unless noted, the call rests on the fitted dose curve; in most records, active means well fitted curve in the direction sought with a large enough effect; inconclusive means small, poorly fitted or top-dose-only effect, or another doubt; inactive means no such curve, though single readings can be large; an effect the other way counts as inactive or inconclusive.

COc1ccc(C(=O)N2CCN(C(=O)c3nnn4c3COC(c3ccc(Cl)cc3)C4)CC2)cc1F (stereo unspecified)	hNpr1 antagonist inconclusive, HEK293 tox inconclusive | Npr1 antag conf 24µM | Npr2 selectivity 27µM | FLuc inh counter inactive | GloSensor ctrl 22µM
CCCc1cc(C(=O)N2CCC(=O)N(Cc3ccccc3)C(CC)C2)ccn1 (stereo unspecified)	hNpr1 antagonist 11µM, NIH3T3 tox inconclusive, HEK293 tox inconclusive | Npr1 antag conf 9.7µM | Npr2 selectivity 12µM | FLuc inh counter inactive | GloSensor ctrl 11µM
COCCOc1ccc(-c2noc([C@@H]3CCCN3Cc3c[nH]c4ccccc34)n2)cn1	HEK293 tox inconclusive
CN1CC(=O)N(C2CCNC2)Cc2c1ncnc2N1CC[C@H](N(C)C)C1 (stereo partly specified)	none (no result: hNpr1 antagonist, FLuc inh) | Npr1 antag conf inactive | Npr2 selectivity inactive | FLuc inh counter inactive | GloSensor ctrl inactive
O=C(CCC1CCCC1)N1CC[C@@H]2COCCN(Cc3ccncc3)[C@@H]2C1	NIH3T3 tox inconclusive, HEK293 tox inconclusive (no result: hNpr1 antagonist, FLuc inh)
COc1ccccc1CCC(=O)N1[C@@H]2CC[C@H]1CC(NC(=O)c1ccc(F)cc1)C2 (stereo partly specified)	none
COc1cccc(CC(=O)N2CCCC(c3nc(-c4ccccc4)no3)CCNC(=O)CC2)c1 (stereo unspecified)	FLuc inh inconclusive
CCCc1ccc2oc(C(=O)N(CC)Cc3ccncc3)c(C)c2c1	hNpr1 antagonist 13µM, NIH3T3 tox inconclusive, HEK293 tox 25µM | Npr1 antag conf 19µM | Npr2 selectivity 19µM | FLuc inh counter inactive | GloSensor ctrl 17µM
CC(CNc1nccc(C2(c3ccccc3Cl)CCNCC2)n1)CN(C)C (stereo unspecified)	NIH3T3 tox inconclusive
CCc1ccc(CN2CCC(O)(Cc3cc(-c4cccc(OC)c4)no3)CC2)o1	NIH3T3 tox inconclusive, HEK293 tox inconclusive | Npr1 antag conf inactive | Npr2 selectivity inactive | FLuc inh counter inactive | GloSensor ctrl inconclusive
O=C(c1ccc(F)c(Cl)c1)N1CCN(C(=O)c2nnn3c2COC(c2ccccc2)C3)CC1 (stereo unspecified)	hNpr1 antagonist 13µM, NIH3T3 tox inconclusive, HEK293 tox inconclusive | Npr1 antag conf 22µM | Npr2 selectivity 24µM | FLuc inh counter inactive | GloSensor ctrl 22µM
Cc1ccc(CNC(=O)N2CCCC(c3noc(COc4ccccc4)n3)C2)cc1 (stereo unspecified)	NIH3T3 tox inconclusive, HEK293 tox inconclusive
CN(C(=O)C1(c2ccc(Cl)cc2)CCOCC1)C1CCc2ccccc21 (stereo unspecified)	NIH3T3 tox inconclusive, HEK293 tox inconclusive (no result: hNpr1 antagonist, FLuc inh) | Npr1 antag conf 19.3µM | Npr2 selectivity 9.68µM | FLuc inh counter inactive | GloSensor ctrl inactive
CC(C)S(=O)(=O)N1CC(Oc2ccc(-c3noc(C4CCOCC4)n3)cc2)C1	hNpr1 antagonist 2.2µM, HEK293 tox inconclusive | Npr1 antag conf 11µM | Npr2 selectivity 12µM | FLuc inh counter inactive | GloSensor ctrl 11µM
COc1cccc(-c2ccc(CN3CCCC3C(=O)NC3CCCC3)cc2)c1 (stereo unspecified)	NIH3T3 tox inconclusive, HEK293 tox inconclusive (no result: hNpr1 antagonist, FLuc inh)
Cc1ccc([S+](=O)([O-])N2CCCC(C(=O)N3CCCC(c4nc5ccncc5[nH]4)C3)C2)cc1 (stereo unspecified)	NIH3T3 tox inconclusive, HEK293 tox inconclusive (no result: hNpr1 antagonist, FLuc inh)
CN(C)c1ccc(CN2CCn3c(nn(-c4ccc([N+](=O)[O-])cc4)c3=O)C2)cc1	hNpr1 antagonist 11.2µM, NIH3T3 tox inconclusive, HEK293 tox 31.6µM | Npr1 antag conf 17.2µM | Npr2 selectivity 19.3µM | FLuc inh counter inactive | GloSensor ctrl 13.7µM
Cn1ccc(NC(=O)[C@@H]2C[C@@H](c3ccc(F)cc3)N(Cc3ccccc3)C2)n1	hNpr1 antagonist 35µM, NIH3T3 tox inconclusive, HEK293 tox 50µM | Npr1 antag conf 40µM | Npr2 selectivity 35µM | FLuc inh counter inactive | GloSensor ctrl 35µM
O=C(Nc1ccccc1)c1cc2n(n1)CC(c1ccc(Cl)cc1)OC2 (stereo unspecified)	hNpr1 antagonist 12.6µM, HEK293 tox inconclusive | Npr1 antag conf inconclusive | Npr2 selectivity inconclusive | FLuc inh counter inactive | GloSensor ctrl inconclusive
O=C(c1ccccn1)N1CCCC2(CNc3ncccc3[S+](=O)([O-])N2)C1 (stereo unspecified)	none (no result: hNpr1 antagonist, GPT2 inhibitor, FLuc inh)
FC(F)(F)c1ccc(CN2CCC3(CC2)CC(c2cccnc2)=NO3)cc1	hNpr1 antagonist 2.51µM, NIH3T3 tox inconclusive, HEK293 tox inconclusive, GPT2 inhibitor inconclusive | Npr1 antag conf 6.85µM | Npr2 selectivity 10.9µM | FLuc inh counter inactive | GloSensor ctrl 6.11µM
CC(C)NC(=O)N1C2CCC1CN(c1ccc(C(F)(F)F)cc1)C2	NIH3T3 tox inconclusive, HEK293 tox inconclusive (no result: hNpr1 antagonist, FLuc inh) | Npr1 antag conf 21µM | Npr2 selectivity 19µM | FLuc inh counter inactive | GloSensor ctrl 15µM
O=C(NCCc1ccccc1)c1cc2n(n1)CC(c1ccc(Cl)cc1)OC2 (stereo unspecified)	hNpr1 antagonist inconclusive, NIH3T3 tox inconclusive, HEK293 tox inconclusive | Npr1 antag conf inconclusive | Npr2 selectivity inconclusive | FLuc inh counter inactive | GloSensor ctrl inconclusive
Cc1cccc(CNC(=O)c2csc(N3CCN(c4ccccc4)CC3)n2)c1	hNpr1 antagonist 13µM, NIH3T3 tox inconclusive, HEK293 tox 40µM | Npr1 antag conf 24µM | Npr2 selectivity 24µM | FLuc inh counter inactive | GloSensor ctrl 22µM
CN(C)c1cccc(C(=O)N2CCN(C(=O)c3nnn4c3COC(c3ccc(Cl)cc3)C4)CC2)c1 (stereo unspecified)	hNpr1 antagonist 13µM, NIH3T3 tox inconclusive, HEK293 tox inconclusive | Npr1 antag conf 24µM | Npr2 selectivity 24µM | FLuc inh counter inactive | GloSensor ctrl 24µM
O=C(c1ccc(F)c(F)c1)N1CCN(C(=O)c2nnn3c2COC(c2ccc(Cl)cc2)C3)CC1 (stereo unspecified)	hNpr1 antagonist 13µM, NIH3T3 tox inconclusive | Npr1 antag conf 22µM | Npr2 selectivity 22µM | FLuc inh counter inactive | GloSensor ctrl 19µM
Cc1ccc(Cl)cc1N1CCN(c2cc(C3CC(O)C3)ncn2)CC1 (stereo unspecified)	hNpr1 antagonist 8.9µM, NIH3T3 tox inconclusive, HEK293 tox 28µM | Npr1 antag conf 19µM | Npr2 selectivity 19µM | FLuc inh counter inactive | GloSensor ctrl 14µM
Cc1cc(C(=O)N2CCCCC2)c2c(C3CCCN3)noc2n1 (stereo unspecified)	none (no result: hNpr1 antagonist, FLuc inh)
